From PubChem BioAssay
Tau fluor counter: counter-screen for tau fibril formation inhibitors; tau K18 P301L Alexa594 fluorescence, heparin fibrillization; Potency, µM (series often up to 57.7 µM); 280,000 tested, 0.93% active; AID 1463; also: nearly all actives have a fitted effect of over 55% in size
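Human tau K18 P301L (15 uM unlabeled, 0.24 uM Alexa 594-labeled) in 100 mM sodium acetate pH 7 with 20 uM heparin, 6 hr at 37 C. ThT 30 uM added, 1 hr ambient; Alexa 594 FP and total fluorescence read at 555/632 nm.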
Tau fibril FP: tau fibrillization inhibition (FP); P10636; K18 P301L tau heparin fibrillization, Alexa594 FP, 6 h; Potency, µM (highest dose often 57.7 µM), hits mostly inhibitors; 280,000 tested, 0.39% active; AID 1468; also: nearly all actives have a fitted effect of over 55% in size
Target sequence (P10636 561-689 P618L limits assumed): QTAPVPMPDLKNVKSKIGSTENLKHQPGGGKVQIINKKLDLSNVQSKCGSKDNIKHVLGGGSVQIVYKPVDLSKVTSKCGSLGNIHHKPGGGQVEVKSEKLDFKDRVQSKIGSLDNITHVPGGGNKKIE
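Human tau K18 […] P301L fragment, 15 uM unlabeled plus 0.24 uM Alexa 594-labeled tau (final), with compound and 20 uM heparin in 100 mM sodium acetate pH 7; 6 hr at 37 C, then Alexa 594 FP read.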
VDR inhibitor: blocks the human vitamin D receptor. VDR-SRC2-3 peptide fluorescence polarization, 2 h. Potency, µM, actives largely listed as inhibitors. 400,000 tested, 0.93% active. AID 504847
Target sequence (P11473 whole entry, looked up): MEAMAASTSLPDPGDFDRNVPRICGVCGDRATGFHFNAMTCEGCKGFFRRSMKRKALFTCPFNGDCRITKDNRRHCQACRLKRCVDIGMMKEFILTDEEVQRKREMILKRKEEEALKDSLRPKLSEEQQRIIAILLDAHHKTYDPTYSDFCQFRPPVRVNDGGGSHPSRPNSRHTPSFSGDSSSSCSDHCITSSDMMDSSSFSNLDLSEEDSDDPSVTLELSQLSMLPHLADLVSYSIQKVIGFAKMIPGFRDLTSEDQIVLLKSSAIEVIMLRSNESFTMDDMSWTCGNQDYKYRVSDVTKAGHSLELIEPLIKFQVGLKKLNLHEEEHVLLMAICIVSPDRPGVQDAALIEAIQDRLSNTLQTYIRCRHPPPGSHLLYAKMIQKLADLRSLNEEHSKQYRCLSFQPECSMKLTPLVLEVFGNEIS
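VDR–SRC2-3 interaction, FP format. Cmpds 23 nl via pintool, brief spin, 2 h ambient incubation.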
Sfp inh: inhibitors of Bacillus subtilis Sfp phosphopantetheinyl transferase. Potency, µM, actives largely listed as inhibitors. 310,000 tested, 3.5% active. Biochemical Sfp PPTase activity, qHTS. Q9F4F7;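 also: the enzyme is Sfp with the accession as filed and its product quenches rhodamine fluorescence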
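Fluorescence-quenching assay: 15 nM Sfp-PPTase preincubated 15 min at room temperature with compound, then 5 uM rhodamine-CoA and 12.5 uM BHQ-2-labelled YbbR peptide added. Fluorescence (ex 525/em 598 nm) read at start and after 30 min; difference gives rate.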
Tau ThT inhib: tau fibrillization inhibition (ThT binding); recombinant tau K18 P301L (four-repeat tau fragment), heparin-induced fibrillization, ThT fluorescence; 270,000 tested, 2.1% active; P10636; Potency, µM (doses to about 57.4 µM), most hits filed as inhibitors; also: nearly all actives have a fitted effect of over 55% in size
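Recombinant human tau K18 fragment […] carrying P301L, 15 uM unlabeled plus 0.24 uM Alexa 594-labeled, was fibrillized with 20 uM heparin in 100 mM sodium acetate pH 7 for 6 hr at 37 C; 30 uM ThT fluorescence read after 1 hr.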
PLK1 PBD block: PLK1 (human) polo-box domain binding inhibition. P53350. Plk1 PBD binding of FITC phosphopeptide, fluorescence polarization. Potency, µM, most hits filed as inhibitors. 360,000 tested, 2.8% active; also: series mostly up to about 57 µM; nearly all actives have a fitted effect of over 65% in size
Hits are given with their value; . = inactive; ? = inconclusive; / = not tested or not shown; ! = repeats disagree; [ ] = dose if it differs, or a comment. Shown are actives, neighbours in structure and some others; about 6% of the full set was active somewhere. Calls follow the shape of the dose curve; as a rule, active = well fitted curve in the direction sought with a large enough effect; inconclusive = small, poorly fitted or top-dose-only effect, or another doubt; inactive = no such curve, though single readings can be large; an effect the other way counts as inactive or inconclusive.

SMILES | Tau fluor counter | Tau fibril FP | VDR inhibitor | Sfp inh | Tau ThT inhib | PLK1 PBD block
Cc1ccc(/C=C/C(=O)NCCCN2CCN(CCCNC(=O)/C=C/c3ccc(C)o3)CC2)o1 | . | . | . | . | . | .
O=C(Nc1ccc2nc(-c3ccco3)c(-c3ccco3)nc2c1)N1CCN(c2ccccn2)CC1 | . | . | 89µM | 20µM | . | 5.3µM
O=C(O)Cc1coc2ccc3ccccc3c12 | . | . | . | . | . | .
c1ccc(-c2csc(Nc3ncccn3)n2)cc1 | . | . | . | . | ? | .
CCn1c(O)c(N=Nc2ccc3ccccc3n2)c2ccccc21 | . | . | . | 22.4µM | 3.98µM | .
O=[N+]([O-])c1ccc(N2CCCC2)cc1N1CCCC1 | . | . | . | . | 18µM | .
Cc1cc(C)c2c(=O)n(CC(=O)Nc3ccc(Br)c(C)c3)sc2n1 | ? | ? | ? | 3.2µM | ? | 3µM
Cc1cc(NS(=O)(=O)c2ccc(NC(=O)CSc3nc4sc(C)c(C)c4c(=O)[nH]3)cc2)no1 | . | . | . | . | ? | .
Cc1cc(C)c2c(N)c(C(=O)NC3CCCC3)sc2n1 | . | . | . | . | . | .
CCCCC[C@H](O)/C=C/[C@@H]1[C@H]2C/C(=C/CCCC(=O)O)C[C@H]2C[C@H]1O | . | . | . | . | . | /
CS(=O)(=O)N(CC(=O)N1CCN(Cc2ccccc2)CC1)c1cccc([N+](=O)[O-])c1 | / | / | . | . | / | .
CCCN1C(=O)CC(c2ccc(OC)c(OC)c2)C1=O (stereo not given) | / | / | / | / | / | .
CC(/C=C1\SC(=S)N(C(C(=O)O)C(C)C)C1=O)=C\c1ccccc1 (stereo not given) | . | . | ? | ? | 22µM | 24µM
C/C=C1\COC(C(=O)NCCN2CCCC2)(C(F)(F)F)C=C1C=C1CCCCC1 (stereo not given) | / | / | . | . | / | .
Cc1ccc(Cl)c(NC(=O)COC(=O)CNS(=O)(=O)/C=C/c2ccccc2)c1Cl | . | . | . | 50.1µM | . | .
CCC(=O)Nc1nnc(S(=O)(=O)N2CCc3ccccc32)s1 | . | . | . | . | 18µM | .
Nc1nc(-c2c[nH]c3ccccc23)cs1 | 15.8µM[quencher] | ? | . | 22.4µM | 15.8µM | ?
CCCN1CCN(CCCNC(=O)Cn2nc(C)n3c(cc4cc(F)ccc43)c2=O)CC1 | . | . | . | . | . | 30µM
Cc1ccc(NC(=O)C(OC(=O)c2ccc(O)cc2)c2ccccc2)cc1Cl (stereo not given) | ? | 28µM | . | . | . | .
Cc1cccc(N/N=C(\C=N\N)C(=O)c2ccc(Br)cc2)c1 | 11µM[quencher] | ? | / | . | 14µM | /
Nc1ccc2ccccc2c1C(=O)c1ccccc1 | / | / | . | / | / | .
Cc1[nH][nH]c(=O)c1C(c1c(C)[nH][nH]c1=O)c1cn(Cc2ccc(Cl)c(Cl)c2)c2ccccc12 | ? | ? | ? | . | 10µM | ?
CCCn1nnc(NC(=S)NC(=O)C(C)(C)C)n1 | . | . | . | 50µM | . | .
OC(c1ccccc1)c1nc2ccccc2s1 (stereo not given) | . | . | . | . | . | 12µM
C#Cc1cccc(N2C(=O)C3C4C=CC(C3C2=O)C2C(=O)N(c3cccc(C#C)c3)C(=O)C42)c1 (stereo not given) | / | / | . | / | / | .
SMILES | Tau fluor counter | Tau fibril FP | VDR inhibitor | Sfp inh | Tau ThT inhib | PLK1 PBD block
CCCN(CC(=O)Nc1ccccc1C)C(=O)COC(=O)CSc1ccc([N+](=O)[O-])cc1 | / | / | ? | / | / | 18.9µM
CC(NCCC(Cc1ccccc1)c1ccco1)c1ccccc1 (stereo not given) | . | . | . | . | / | 30µM
CCCCCCCCCCCCCCCCCCCCCCCCCCCCCC | / | / | . | . | / | /
O=C(NCc1ccco1)c1nn2c(C(F)(F)F)cc(-c3cccs3)nc2c1Br | . | ? | . | 20µM | 14µM | .
CN(C)S(=O)(=O)c1cccc(C(=O)OCC(=O)Nc2sccc2C#N)c1 | . | . | . | 79.4µM | . | .
CN(Cc1ccccc1)c1nc(-c2cccc([N+](=O)[O-])c2)nc2ccccc12 | . | . | ? | . | . | 27µM
O=C(c1ccco1)N1CCC2(CC1)CN(c1ccccc1)C2 | / | / | ? | . | / | /
COC(=O)CS(=O)(=O)c1nnc([C@H](Cc2ccccc2)NC(=O)OC(C)(C)C)o1 | . | . | ? | . | ? | 11µM
Cc1ccccc1NC(=O)c1c(C)oc2ccc(O)c(CN(C)Cc3ccccc3)c12 | ? | . | . | / | ? | /
O=C1NC(=O)/C(=C/c2cccc3ccccc23)S1 | / | / | . | . | / | 26.7µM
O=S1(=O)c2ccc(Br)cc2OC(COCc2ccccc2)CN1Cc1ccccc1 (stereo not given) | / | / | ? | / | / | 24µM
CCn1c(O)c(C=NC2CCCC2)sc1=S | . | . | . | . | . | .
CCOC(=O)N1CCN(C(=O)CSCC(=O)N=c2sc3cc(OC)ccc3n2C)CC1 | / | / | ? | / | / | 26.7µM
Cc1sc(N)c(C(=O)c2cccc(C(F)(F)F)c2)c1C | . | . | 25µM | 79µM | ? | /
CC(CC(=O)NCc1ccc(Cl)cc1Cl)CC1=NS(=O)(=O)c2ccccc2N1 (stereo not given) | . | . | . | / | . | /
Oc1c(C(c2ccco2)N2CCOCC2)sc2ncnn12 (stereo not given) | . | . | . | 40µM | ? | .
COC(=O)NC1C=CCCC1C(C)=O (stereo not given) | . | ? | . | . | . | /
CC(C)(C)c1ccc(/C([O-])=C(/C(=S)NCc2ccco2)[n+]2ccccc2)cc1 | . | . | / | 50µM | ? | /
O=C1c2ccccc2C(=O)N1CCSc1ccccc1 | . | . | . | . | . | 27µM
O=C1C=CC2(OCCCO2)C(Br)=C1CO | . | ? | ? | . | 16µM | /
CC(=O)c1cccc(NC(=O)COc2ccccc2)c1 | . | ? | . | . | . | .
NNc1nccc(Nc2ccccc2C(=O)O)n1 | . | . | . | 50µM | ? | .
